What all share (conditions): mRNA level, 48 h; actives raise or lower the signal
Read-out in experiment [1]: Broad substrate specificity ATP-binding cassette transporter ABCG2 (Homo sapiens) (UniProt Q9UNQ0)
Nature of the experiment: LTEA_HepaRG_ABCG2: Life Technologies and Expression Analysis (LTEA) Assay for ABC Transporter (ABCG2) using HepaRG (AID 2283465). The method, boiled down: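 ABCG2 transcript was quantified by TaqMan qRT-PCR against three housekeeping genes in HepaRG cells. Cells were treated in duplicate for 48 h across an 8-point half-log series up to 100 uM, with 0.5% DMSO vehicle. Gain or loss versus DMSO was fit.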

Read-out in experiment [2]: ATP-citrate lyase (ACLY), ACLY (gene 47)
Nature of the experiment: LTEA_HepaRG_ACLY: Life Technologies and Expression Analysis (LTEA) Assay for ATP-citrate lyase (ACLY) using HepaRG (AID 2283466). The method, boiled down:
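ACLY mRNA quantified by qRT-PCR on Fluidigm arrays against three housekeeping genes, after 48 h chemical treatment of HepaRG cells (top concentration 100 uM, half-log steps, 0.5% DMSO vehicle). Up- or down-regulation fitted relative to DMSO.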

Read-out in experiment [3]: Peroxisomal acyl-coenzyme A oxidase 1 (ACOX1) gene, ACOX1 (gene 51)
Nature of the experiment: LTEA_HepaRG_ACOX1: Life Technologies and Expression Analysis (LTEA) Assay for Peroxisomal acyl-coenzyme A oxidase 1 (ACOX1) gene using HepaRG (AID 2283467). The method, boiled down:
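ACOX1 transcript levels were quantified by TaqMan qRT-PCR against three housekeeping genes after 48 h chemical exposure of differentiated human HepaRG cells. Exposure used eight half-log steps topping at 100 uM, 0.5% DMSO vehicle, in duplicate. Bidirectional curve fits were made relative to DMSO.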

Read-out in experiment [4]: Alkaline Phosphatase, Placental (ALPP) gene, ALPP (gene 250)
Nature of the experiment: LTEA_HepaRG_ALPP: Life Technologies and Expression Analysis (LTEA) Assay for Alkaline Phosphatase, Placental (ALPP) gene using HepaRG (AID 2283468). The method, boiled down: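 HepaRG, 48 h plating then 48 h dosing, serum-free induction medium, 0.5% DMSO. 8 conc, half-log, max 100 uM, duplicates. Endpoint: ALPP transcript by qRT-PCR, housekeeping-normalized; gain or loss fitted vs DMSO.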

Read-out in experiment [5]: Bcl-2 (BAD) gene, BAD (gene 572)
Nature of the experiment: LTEA_HepaRG_BAD: Life Technologies and Expression Analysis (LTEA) Assay for Bcl-2 (BAD) gene using HepaRG (AID 2283469). The method, boiled down: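 Read-out: qRT-PCR of BAD mRNA, normalized to three housekeeping genes. Human HepaRG cultures got 48 h chemical exposure in 0.5% DMSO, duplicate eight-point half-log series topping at 100 uM. Gain or loss of signal fitted versus DMSO vehicle.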

Read-out in experiment [6]: adenosine kinase (ADK) gene, ADK (gene 132)
Nature of the experiment: LTEA_HepaRG_ADK: Life Technologies and Expression Analysis (LTEA) Assay for adenosine kinase (ADK) gene using HepaRG (AID 2283471). The method, boiled down: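 Differentiated HepaRG cells dosed 48 h in serum-free induction medium, 0.5% DMSO vehicle, eight half-log concentrations from 100 uM, in duplicate. ADK mRNA by TaqMan qRT-PCR normalised to ACTB, GAPDH, POLR2A; bidirectional fit versus DMSO.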

Read-out in experiment [7]: Alpha-fetoprotein (AFP) gene, AFP (gene 174)
Nature of the experiment: LTEA_HepaRG_AFP: Life Technologies and Expression Analysis (LTEA) Assay for Alpha-fetoprotein (AFP) gene using HepaRG (AID 2283472).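 For AC50: AFP transcript by TaqMan qRT-PCR normalized to ACTB GAPDH and POLR2A.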 The method, boiled down:
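qRT-PCR (Fluidigm TaqMan) readout of AFP transcript, normalized to three housekeeping genes, fitted bidirectionally against 0.5% DMSO baseline. HepaRG cells received chemicals for 48 h in serum-free induction medium, top concentration 100 uM, half-log steps.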

Read-out in a further experiment: BCL2L11 (gene 10018)
Nature of the experiment: LTEA_HepaRG_BCL2L11: Life Technologies and Expression Analysis (LTEA) Assay for Bcl-2 (BCL2L11) gene using HepaRG (AID 2283473). The method, boiled down:
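Read-out is BCL2L11 transcript level by qRT-PCR, normalized to three housekeeping genes and fitted bidirectionally against 0.5% DMSO vehicle. HepaRG cells received chemicals for 48 h in serum-free induction medium, 100 uM down in half-log dilutions.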

Read-out in experiment [8]: Apolipoprotein A-V (APOA5) gene, APOA5 (gene 116519)
Nature of the experiment: LTEA_HepaRG_APOA5: Life Technologies and Expression Analysis (LTEA) Assay for Apolipoprotein A-V (APOA5) gene using HepaRG (AID 2283474). The method, boiled down:
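Readout is APOA5 transcript level by qRT-PCR on Fluidigm dynamic arrays, normalized to three housekeeping genes. HepaRG cultures received chemicals for 48 h at up to 100 uM (half-log steps, 0.5% DMSO), with gain or loss scored relative to DMSO.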

Read-out in experiment [9]: Bcl-2 (BAX) gene, BAX (gene 581)
Nature of the experiment: LTEA_HepaRG_BAX: Life Technologies and Expression Analysis (LTEA) Assay for Bcl-2 (BAX) gene using HepaRG (AID 2283470). The method, boiled down: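 qRT-PCR read-out of BAX mRNA, normalized to three housekeeping genes, after 48 h chemical exposure of human HepaRG cells in serum-free induction medium; eight-point half-log series, top 100 uM, 0.5% DMSO vehicle; bidirectional fit versus DMSO.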

Here are results for 16 molecules from PubChem BioAssay (EPA / NIEHS).

Calls of active or inactive are those of the source. Rule for the calls: active = hit-call score of the fitted dose curve at least 0.9, where 1 is the maximum; inactive = score below 0.9.

Broad substrate specificity ATP-binding cassette transporter ABCG2 (Homo sapiens), sequence (Q9UNQ0 whole entry, looked up): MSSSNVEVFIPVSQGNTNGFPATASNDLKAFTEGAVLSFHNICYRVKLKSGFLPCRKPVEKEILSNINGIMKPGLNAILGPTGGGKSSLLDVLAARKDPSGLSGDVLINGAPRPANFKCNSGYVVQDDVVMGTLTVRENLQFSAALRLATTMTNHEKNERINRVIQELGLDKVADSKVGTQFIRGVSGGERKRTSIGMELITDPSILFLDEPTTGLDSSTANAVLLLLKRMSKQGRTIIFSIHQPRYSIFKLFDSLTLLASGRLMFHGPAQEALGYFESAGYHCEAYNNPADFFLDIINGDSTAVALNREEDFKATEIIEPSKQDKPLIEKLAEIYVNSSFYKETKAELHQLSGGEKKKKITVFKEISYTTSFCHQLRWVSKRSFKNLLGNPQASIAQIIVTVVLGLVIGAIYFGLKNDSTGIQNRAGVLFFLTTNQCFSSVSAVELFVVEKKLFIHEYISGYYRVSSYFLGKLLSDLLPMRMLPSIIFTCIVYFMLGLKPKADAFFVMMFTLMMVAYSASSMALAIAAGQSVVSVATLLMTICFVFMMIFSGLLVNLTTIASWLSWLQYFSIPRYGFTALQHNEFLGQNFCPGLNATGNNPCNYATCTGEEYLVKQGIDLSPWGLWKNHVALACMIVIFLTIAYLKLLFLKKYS

Take `O=C(OCCOCCOC(=O)c1ccccc1)c1ccccc1`: the molecule was called inactive in experiment [1], in experiment [2], in experiment [3], in experiment [4], in experiment [5] and in experiment [6]. Further, the molecule was called inactive (in experiment [7]; with BCL2L11 (gene 10018); in experiment [8]).

As to `CC(C)(C)c1cccc(C(C)(C)C)c1O`, the outcome in [1], in [2], in [3], in experiment [5], in [9] and in experiment [6] was inactive. Besides, the outcome (in [7]; with BCL2L11 (gene 10018); in experiment [8]) was inactive.

With `CCCCCCCCCCCCCCCS(=O)(=O)Oc1ccccc1`, the call in [1], in experiment [2], in [3], in experiment [5], in [6] and in experiment [7] was inactive. For the same molecule, the molecule was called inactive (with BCL2L11 (gene 10018); in experiment [8]).

Consider `CCCCCCCCCCCCc1ccccc1S(=O)(=O)O`, for which the concentration at half-maximal activity (AC50) in experiment [1] was 50 µM (active); in experiment [3] it was 11.7 µM (active); in experiment [7] it was 80 µM (active); in [8], 80.3 µM (active). For the same molecule, the result (in [2]; in experiment [5]; in experiment [6]; in the experiment with BCL2L11 (gene 10018)) was inactive.

On to `Cc1oc(-c2ccccc2)nc1CCOc1ccc(C[C@H](Nc2ccccc2C(=O)c2ccccc2)C(=O)O)cc1`, for which the AC50 in [1] is 27.7 µM (active); in experiment [2], 22.6 µM (active); in [3], 27.3 µM (active); in [6], 30.5 µM (active); in the experiment with BCL2L11 (gene 10018), 84.6 µM (active). Moreover, the molecule was called inactive in [5], in experiment [7] and in [8].

In the case of `N#C[C@@H]1CC(F)(F)CN1C(=O)CNC1CC2CCC(C1)N2c1ncccn1` (stereo partly drawn), the molecule was called inactive in [1], in experiment [2], in [3], in [5], in [6] and in [7]. Further, the molecule was called inactive (in the experiment with BCL2L11 (gene 10018); in [8]).

Regarding `CCC(=C(c1ccc(O)cc1)c1ccc(OCCN(C)C)cc1)c1ccccc1`, the molecule was classed as inactive in experiment [1], in experiment [2], in experiment [3], in experiment [5], in experiment [7] and in experiment [8]. The AC50 was 75.2 µM (active) in [6] and 82.9 µM (active) with BCL2L11 (gene 10018).

`CN1CCC[C@H]1c1cccnc1`: the call (in experiment [1]; in [2]; in experiment [5]; in experiment [6]; in experiment [7]; with BCL2L11 (gene 10018)) was inactive. Moreover, the call in [8] was inactive. For the same molecule, the half-maximal activity concentration (AC50) in experiment [3] is 12.6 µM (active).

With `CCCOc1sc(C(=O)N2CCC(c3cc(CN)ccc3F)CC2)c(C)c1Br`, the molecule was classed as inactive in [1], in experiment [2], in [3], in experiment [5], in experiment [6] and in [7]. The outcome (with BCL2L11 (gene 10018); in [8]) was inactive.

Turning to `COCC(C)OCC(C)O` (stereo not drawn), the result in experiment [1], in experiment [2], in [3], in experiment [5], in experiment [6] and in experiment [7] was inactive. Further, the molecule was called inactive (with BCL2L11 (gene 10018); in experiment [8]).

On to `Nc1cccc2c(N)cccc12`, for which the call in experiment [1], in experiment [2], in experiment [3], in experiment [5], in experiment [9] and in experiment [6] was inactive. Moreover, the result (in experiment [7]; in the experiment with BCL2L11 (gene 10018); in [8]) was inactive.

`CCN(CC)CCNc1ccc(CNC=O)c2sc3ccc(OC)cc3c(=O)c12`: the AC50 in [1] was 9.65 µM (active); in [2], 83.2 µM (active); in [3] it was 50 µM (active); in experiment [6], 76.7 µM (active); in experiment [7], 11.5 µM (active); with BCL2L11 (gene 10018) it was 21.9 µM (active). Further, the AC50 in experiment [8] was 12.4 µM (active). Besides, the outcome in [5] and in experiment [9] was inactive.

In the case of `Cc1cc(CCN2CCN(c3nsc4ccccc34)CC2)cc2c1NC(=O)CC2(C)C`, the AC50 in experiment [1] is 32 µM (active); in experiment [3], 75.2 µM (active); in experiment [7], 72.6 µM (active); in experiment [8] it was 75.9 µM (active). Further, the call (in experiment [2]; in [5]; in experiment [6]; in the experiment with BCL2L11 (gene 10018)) was inactive.

On to `CCCOC(=O)c1ccc(O)cc1`, for which the result in [1], in [2], in [3], in [5], in [9] and in [6] was inactive. For the same molecule, the molecule was called inactive (in experiment [7]; with BCL2L11 (gene 10018); in experiment [8]).

Regarding `CCCCCCCCCCCCN1CCCC1=O`, the molecule was called inactive in experiment [1], in experiment [2], in experiment [3], in experiment [5], in [6] and in [7]. The molecule was classed as inactive (with BCL2L11 (gene 10018); in experiment [8]).

For `CC(C)(C)c1cc(C(C)(C)C)c(O)c(C(C)(C)C)c1`, the half-maximal activity concentration (AC50) was 20.9 µM (active) in [1] and 39.8 µM (active) in [7]. Moreover, the outcome (in experiment [2]; in experiment [3]; in [5]; in experiment [6]; with BCL2L11 (gene 10018); in experiment [8]) was inactive.

As usually defined, the AC50 is the concentration at which the activity in the assay is half-maximal.
